Reference: paper PMC13083723 (Patterns, 2026)
The whole screen tested about 5,400 compounds, of which about 190 (3.5%) showed an effect of 50% or more. Many of the other results were omitted from the sample, so strong results are more common in it than they were.

The molecules below were run on Vero-E6 (assay: primary screen, phospholipidosis by LipidTOX staining; higher = more effect of the substance). Conditions: 10 µM.
Protocol: To measure drug-induced PLD in Vero-E6 cells, we used the HCS LipidTOX Red Phospholipidosis Detection Reagent (Invitrogen, #H34351), which is non-toxic to cell growth and remains well retained after aldehyde fixation. In this setup, compounds (at 10 μM concentration) and controls (amiodarone: 10 μM concentration; DMSO: 0.1 v/v %) were added to clear-bottom, 384-well plates (PhenoPlate 384-well, black, optically clear flat bottom, tissue-culture treated, Revvity #6057302) using the Echo Liquid Handler (Labcyte).

| SMILES | result_ITMP |
| --- | --- |
| COc1cc2c(cc1OC)[C@@]13CCN4CC5=CCO[C@H]6CC(=O)N2[C@H]1[C@H]6[C@H]5C[C@H]43 | 1.12% |
| CCN1C[C@]2(COC(=O)c3ccccc3N3C(=O)C[C@H](C)C3=O)CC[C@H](OC)[C@@]34[C@@H]5C[C@H]6[C@H](OC)[C@@H]5[C@](O)(C[C@@H]6OC)[C@@](O)([C@@H](OC)[C@H]23)[C@@H]14 | 0.37% |
| Cc1onc(O)c1C[C@H](N)C(=O)O [R4A_0004356_001 / SPE_K92493880] | -0.72% |
| C#C[C@]1(O)CC[C@H]2[C@@H]3CCC4=CC(=O)CC[C@]4(C)[C@H]3CC[C@@]21C | -7.32% |
| CCCOC(C(=O)OC1CCN(C)CC1)(c1ccccc1)c1ccccc1 | 63.8% |
| C=CC[C@]1(O)CC[C@H]2[C@@H]3CCC4=CCCC[C@@H]4[C@H]3CC[C@@]21C | 0.46% |
| CN1C[C@H](CNC(=O)OCc2ccccc2)C[C@@H]2c3cccc4c3c(cn4C)C[C@H]21 | 61.8% |
| COC(=O)C[C@](O)(CCC(C)(C)O)C(=O)O[C@@H]1C(OC)=C[C@]23CCCN2CCc2cc4c(cc2[C@H]13)OCO4 | -10.1% |
| C[N@+]1(CC2CC2)CC[C@]23c4c5ccc(O)c4O[C@H]2C(=O)CC[C@@]3(O)[C@H]1C5 | 0.23% |
| CC(=O)OC[C@]12CCC(C)=C[C@H]1O[C@@H]1[C@H](O)[C@@H](OC(C)=O)[C@@]2(C)[C@]12CO2 | -25.8% |
| Oc1ccc2c3c1O[C@H]1c4[nH]c5ccccc5c4C[C@@]4(O)[C@@H](C2)N(CC2CC2)CC[C@]314 | 37.4% |
| C[C@@H]1CN([C@H]2CC[C@](C#N)(c3ccc(F)cc3)CC2)CC[C@]1(C(=O)O)c1ccccc1 | -9.01% |
| C[C@H]1CCC/C=C/[C@@H]2C[C@H](O)C[C@H]2[C@H](O)/C=C/C(=O)O1 | -2.38% |
| CN1[C@@H]2CC[C@H]1C[C@@H](OC(=O)c1cc(Cl)cc(Cl)c1)C2 | 9.65% |
| CN(CCc1ccc(Cl)c(Cl)c1)CCN1CCCC1 | 51.3% |
